Data taken from PubChem BioAssay (NCATS).
Inconclusive results are not listed. Calls of active or inactive are those of the source. Calls follow the shape of the dose curve; as a rule, active = well fitted curve in the direction sought with a large enough effect; inconclusive = small, poorly fitted or top-dose-only effect, or another doubt; inactive = no such curve, though single readings can be large; an effect the other way counts as inactive or inconclusive.

Legend:
[1] = target: Glutathione peroxidase 1 (Homo sapiens) (UniProt P07203); assay: Primary qHTS Assay for Inhibitors of Recombinant Selenoprotein Glutathione Peroxidase 1 (GPX1) (AID 1845191); also: nearly all actives have a fitted effect of over 65% in size; as to activity, negative = inhibition: % is scaled to controls: 0 for no effect and ±100 for the full control effect
Chain of Glutathione peroxidase 1 (Homo sapiens) (P07203 whole entry, looked up): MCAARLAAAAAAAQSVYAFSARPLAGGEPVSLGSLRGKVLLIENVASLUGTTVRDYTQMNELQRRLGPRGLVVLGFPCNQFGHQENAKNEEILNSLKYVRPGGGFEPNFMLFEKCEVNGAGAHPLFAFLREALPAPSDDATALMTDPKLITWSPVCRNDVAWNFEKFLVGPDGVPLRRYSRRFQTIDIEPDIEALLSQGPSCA
How it was run: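 GPX1 10 nM, GR 100 nM, GSH 1 mM, NADPH 0.5 mM, CHP 0.5 mM (final). 30-min cpd preincubation, RT. Ex340/Em450 read t=0, t=15 min.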

[2] = target: Phospholipid hydroperoxide glutathione peroxidase GPX4 (Homo sapiens) (UniProt P36969); assay: Primary qHTS Assay for Inhibitors of Recombinant Selenoprotein Glutathione Peroxidase 4 (GPX4) (AID 1845192); also: nearly all actives have a fitted effect of over 65% in size; as to activity change, negative = inhibition: series mostly up to about 50 µM; % is scaled to controls: 0 for no effect and ±100 for the full control effect
Chain of Phospholipid hydroperoxide glutathione peroxidase GPX4 (Homo sapiens) (P36969 whole entry, looked up): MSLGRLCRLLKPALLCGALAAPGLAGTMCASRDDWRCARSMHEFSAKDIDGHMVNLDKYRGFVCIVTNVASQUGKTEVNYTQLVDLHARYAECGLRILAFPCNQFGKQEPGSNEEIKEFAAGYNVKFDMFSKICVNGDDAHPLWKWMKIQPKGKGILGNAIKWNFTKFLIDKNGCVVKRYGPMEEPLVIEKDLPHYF
How it was run: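 qHTS, GR-coupled: GPX4 200 nM + cpd 30 min RT → GSH 1 mM, NADPH 0.5 mM, GR 100 nM → CHP 0.5 mM start; fluor 340/450 at t0 and t15 min; no-enzyme wells as control.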

[3] = target: Luciferin 4-monooxygenase (Photinus pyralis) (UniProt P08659); assay: Primary firefly luciferase (FLuc) qHTS assay for identification of artifact compounds. (AID 1845220); also: nearly all actives have a fitted effect of over 60% in size;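 as to activity change, negative = inhibition: series mostly up to about 54 µM; plate controls were DMSO vehicle for no effect and no enzyme for full effect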
How it was run: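 qHTS, 15 min compound preincubation with substrate (10 uM luciferin, 10 uM ATP) at RT, then 10 nM FLuc; 5 min; luminescence; % inhibition vs no-enzyme/DMSO controls, 4-parameter Hill fit.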

[4] = Primary fluorescence-based thiol-reactive (MSTI) qHTS assay for identification of artifact compounds. (AID 1845221);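 also: series mostly up to about 54 µM; thiol-reactive compounds lower the probe fluorescence signal; nearly all actives have a fitted effect of over 65% in size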
How it was run: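 Thiol-reactive compounds detected by quenching of 4 uM MSTI fluorescence (525/598 nm) after 1 h room-temperature dark incubation in PBS pH 7.4, 2% DMSO. qHTS titration; percent inhibition Hill-fitted against Acetyl-MSTI/MSTI controls.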

[5] = tested on: Nanoluciferase (engineered Oplophorus gracilirostris luciferase); assay: Primary Nanoluciferase (NLuc) qHTS assay for identification of artifact compounds. (AID 1845222); also: series mostly up to about 54 µM
How it was run: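 Luminescence read-out of secreted NLuc in S16 cell conditioned medium (1:55); compounds tested with 15 min RT preincubation, then Nano-Glo substrate 1:100, 5 min. % inhibition vs no-enzyme and DMSO controls, 4-parameter Hill fit.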

[6] = Primary redox qHTS assay for identification of artifact compounds. (AID 1845223);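 also: 0% = DMSO and 100% = reference compound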
How it was run: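 Redox-cycling detection via DTT (250 uM final) oxidation coupled to Amplex Red (25 uM)/HRP (250 mU/mL) in HBSS. 15 min preincubation plus 30 min after DTT, room temperature. Ex/Em 525/598 nm; 4-parameter Hill fit against DMSO and 10 uM DA3003.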

CCN1C[C@]2(COC(=O)c3ccccc3N3C(=O)C[C@H](C)C3=O)CC[C@H](OC)[C@@]34[C@@H]5C[C@H]6[C@H](OC)[C@@H]5[C@](O)(C[C@@H]6OC)[C@](O)([C@@H](OC)[C@H]23)[C@@H]14
inactive: Potency [1] | Potency [2] | Potency [3] | Potency [4] | outcome [5] | outcome [6]

C=C1[C@@H]2CC[C@@]3(C)[C@H](c4ccoc4)OC(=O)C[C@]13O[C@H]1CC(=O)C(C)(C)[C@H](C(OC(C)=O)C(=O)OC)[C@]12C (some centres undefined)
inactive: Potency [1] | Potency [2] | Potency [3] | Potency [4] | outcome [5] | outcome [6]

CN1[C@H]2C[C@H](OC(=O)[C@H](CO)c3ccccc3)C[C@@H]1[C@@H](O)C2
inactive: Potency [1] | Potency [2] | Potency [3] | Potency [4] | outcome [5] | outcome [6]

CN(C)CCc1c[nH]c2ccc(CN3CCN(C)S3(=O)=O)cc12
inactive: Potency [1] | Potency [2] | Potency [3] | Potency [4] | outcome [5] | outcome [6]

C1=C2CCCN[C@H]2[C@@H]2C[C@H]1[C@H]1CCCCN1C2
inactive: Potency [1] | Potency [2] | Potency [3] | Potency [4] | outcome [5] | outcome [6]

C[C@@](O)(COc1ccc(C#N)cc1)C(=O)Nc1ccc(C#N)c(C(F)(F)F)c1
inactive: Potency [1] | Potency [2] | Potency [3] | Potency [4] | outcome [5] | outcome [6]

COc1cc2c(cc1OC)[C@@]13CCN4CC5=CCO[C@H]6CC(=O)N2[C@H]1[C@H]6[C@H]5C[C@H]43
inactive: Potency [1] | Potency [2] | Potency [3] | Potency [4] | outcome [5] | outcome [6]

C/C=C(\C)C(=O)O[C@H]1[C@H](OC(C)=O)[C@]2(CO)[C@H](O)[C@H](O)[C@]3(C)C(=CCC4[C@@]5(C)CC[C@H](O[C@@H]6O[C@H](C(=O)O)[C@@H](O)[C@H](O[C@@H]7OC[C@H](O)[C@H](O[C@@H]8OC[C@H](O)[C@H](O)[C@H]8O)[C@H]7O)[C@H]6O[C@@H]6O[C@H](CO)[C@@H](O)[C@H](O)[C@H]6O)C(C)(C)C5CC[C@]43C)[C@@H]2CC1(C)C (some centres undefined)
inactive: outcome [1] inactive [at 9.52 µM] | activity change, negative = inhibition [2] 2.03% [at 9.73 µM] | outcome [3] inactive [at 11.6 µM] | activity change, negative = thiol reactive [4] 214% [at 11.5 µM] | activity, negative = inhibition [5] 2.49% [at 11.6 µM] | redox activity (% of DA3003) [6] 9.29% [at 11.5 µM]

CC(CCc1ccc(O)cc1)O[C@@H]1O[C@H](CO[C@H]2OC[C@](O)(CO)[C@H]2O)[C@@H](O)[C@H](O)[C@H]1O (some centres undefined)
inactive: Potency [1] | Potency [2] | Potency [3] | Potency [4] | outcome [5] | outcome [6]

CC(N)Cc1c[nH]c2ccccc12 (centres undefined)
inactive: Potency [1] | Potency [2] | Potency [3] | Potency [4] | outcome [5] | outcome [6]

CCC(C)(C#N)O[C@@H]1O[C@H](CO)[C@@H](O)[C@H](O)[C@H]1O (some centres undefined)
inactive: Potency [1] | Potency [2] | Potency [3] | Potency [4] | outcome [5] | outcome [6]

CCN1C[C@]2(COC)[C@H](O)C[C@H](OC)[C@]34[C@@H]5C[C@]6(O)[C@H](OC(=O)c7ccccc7)[C@@H]5[C@@](O)([C@H]([C@H](OC)[C@H]23)[C@@H]14)[C@@H](O)[C@@H]6OC
inactive: Potency [1] | Potency [2] | Potency [3] | Potency [4] | outcome [5] | outcome [6]

COC(=O)C1(C)CCC(=O)C2(C)c3c(O)cc(C(C)C)cc3C(O)C(OC(C)=O)C12 (centres undefined)
inactive: Potency [1] | Potency [2] | Potency [3] | Potency [4] | outcome [5] | outcome [6]

Clc1ccc(N2C[C@H]3CC[C@@H](C2)N3)nn1
inactive: Potency [1] | Potency [2] | Potency [3] | Potency [4] | outcome [5] | outcome [6]

C[C@H]1C(=O)O[C@H]2[C@H](O)[C@]34C5OC(=O)[C@]3(O[C@@H]3OC(=O)[C@H](O)C34[C@H](C(C)(C)C)[C@H]5O)C12O (some centres undefined)
inactive: Potency [1] | Potency [2] | Potency [3] | Potency [4] | outcome [5] | outcome [6]

C[C@]12CC[C@H]3[C@@H]([C@H](O)CC4=CC(=O)CC[C@@]43C)[C@@H]1CC[C@@H]2O
inactive: Potency [1] | Potency [2] | Potency [3] | Potency [4] | outcome [5] | outcome [6]

OCCCCC#Cc1cncc(OC[C@@H]2CCN2)c1
inactive: Potency [1] | Potency [2] | Potency [3] | Potency [4] | outcome [5] | outcome [6]

CN1[C@@H]2CC[C@H]1CC(OC(=O)C1C=Nc3ccccc31)C2 (some centres undefined)
inactive: Potency [1] | Potency [2] | Potency [3] | Potency [4] | outcome [5] | outcome [6]

CC(C)C1(OO)C=C2C(=O)CC3C(C)(C(=O)O)CCCC3(C)C2CC1 (centres undefined)
inactive: Potency [1] | Potency [2] | Potency [3] | Potency [4] | outcome [5] | outcome [6]
